Compound activity as filed in PubChem.
SMN2 splice up = increases expression of the SMN2 splice variant | HEK293 SMN2-luciferase splicing reporter, luminescence, 30-36 h | Potency, µM (series often up to 46.1 µM), for inactives: at the highest dose activity change, positive = activation, usual class: activators | 210,000 compounds, 2.8% hits | AID 1458; note: % of control where 0% means no effect; nearly all actives have a fitted effect of over 55% in size
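HEK293 cells carry an SMN2 […]–luciferase reporter in which exon 7 inclusion puts luciferase in frame. Cells were plated 10-12 h before compound addition, then incubated 30-36 h at 37C. ONE-Glo luminescence was read; sodium butyrate at 4.5 mM final served as control.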
ELG1 genotox = genotoxicity induction in ELG1-luciferase HEK293T cells | HEK293T ELG1-luciferase reporter, luminescence, 16 h | Potency, µM (series often up to 46 µM), for inactives: top-dose activity change, positive = activation, usual class: activators | 330,000 compounds, 1.3% hits | AID 504466; note: % of control where 0% means no effect; nearly all actives have a fitted effect of over 60% in size
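Step 1: seed 2,000 HEK293T ELG1-luciferase cells per well. Step 2: add compound or DMSO, incubate 16 hr at 37 °C. Step 3: ONE-Glo, 30 min at room temperature, read luminescence.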
NPC1 prom act = activators of NPC1 promoter; Potency, µM (top dose mostly 9.22 µM), for inactives: at the highest dose activation, usual class: activators; 320,000 compounds, 2.4% hits; Huh7 NPC1 promoter luciferase reporter, 24 h; AID 485313; note: % of control where 0% means no effect; nearly all actives have a fitted effect of over 60% in size
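Luminescence read-out of NPC1 promoter-driven luciferase in stably transfected Huh7 cells; compounds delivered in DMSO and left 24 h at 37C, 5% CO2, qHTS titration format.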
FLuc modulator = inhibits or activates purified firefly luciferase, miR-21 counter-screen | purified FLuc, Km substrates, luminescence inhibition | 360,000 compounds, 6.9% hits | Potency, µM (top dose mostly 57.5 µM), without a hit: at the top dose activity change, negative = inhibition, usual class: inhibitors | AID 588342;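 note: plate controls were vehicle for no effect and reference inhibitor for full effect; nearly all actives have a fitted effect of over 55% in size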
Target sequence (P08659 whole entry, looked up): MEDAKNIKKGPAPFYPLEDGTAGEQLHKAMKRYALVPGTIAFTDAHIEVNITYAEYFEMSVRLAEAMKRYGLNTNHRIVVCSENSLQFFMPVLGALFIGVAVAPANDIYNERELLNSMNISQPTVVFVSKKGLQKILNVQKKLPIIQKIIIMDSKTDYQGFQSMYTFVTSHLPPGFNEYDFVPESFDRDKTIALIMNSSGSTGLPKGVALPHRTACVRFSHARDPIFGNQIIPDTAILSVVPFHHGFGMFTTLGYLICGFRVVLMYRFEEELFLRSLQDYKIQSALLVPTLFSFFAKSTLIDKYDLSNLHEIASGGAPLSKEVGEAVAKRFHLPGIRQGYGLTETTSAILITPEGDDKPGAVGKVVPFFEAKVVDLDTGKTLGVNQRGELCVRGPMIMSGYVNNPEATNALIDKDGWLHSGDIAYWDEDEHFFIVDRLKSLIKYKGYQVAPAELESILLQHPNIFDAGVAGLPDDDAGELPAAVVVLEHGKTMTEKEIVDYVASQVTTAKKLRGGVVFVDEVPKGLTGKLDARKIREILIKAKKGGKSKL
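Purified P. pyralis luciferase (10nM final) with 10uM D-luciferin and 10uM ATP (Km levels) in 50mM Tris acetate pH 7.5, 10mM Mg acetate, 0.01% Tween-20, 0.05% BSA; qHTS 6-point titration, ~60 µM downward; luminescence read.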
Rab9 prom act = activators of Rab9 promoter; Huh7 Rab9 promoter-luciferase reporter, luminescence, 24 h; Potency, µM (top dose mostly 9.22 µM), without a hit: at the highest dose activation, negative = inhibition, actives largely listed as activators; 320,000 compounds, 2.8% hits; AID 485297; note: % of control where 0% means no effect; nearly all actives have a fitted effect of over 60% in size
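Luciferase signal after 10 min detection reagent at ambient indicates Rab9 promoter upregulation; stably transfected Huh7 cells were treated 24 h with compound in DMSO at 37 °C, 5% CO2.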
* hit, by the source's call; ? = inconclusive; nt = no result given; [ ] = dose if it differs, or a comment. Compounds with a hit are over-represented: about 7.4% of the library has one in this group of screens. Calls come from the whole dose curve; as a rule, active = well fitted curve in the direction sought with a large enough effect; inconclusive = small, poorly fitted or top-dose-only effect, or another doubt; inactive = no such curve, though single readings can be large; an effect the other way counts as inactive or inconclusive. Potency is the fitted concentration of half-maximal effect.

SMILES	SMN2 splice up	ELG1 genotox	NPC1 prom act	FLuc modulator	Rab9 prom act
Cc1ccccc1OCC(=O)Nc1nnc(S(=O)(=O)N(C)c2ccccc2)s1	nt	nt	nt	0.95µM*	nt
Cc1ccc(/C=C/C(=O)NCCCc2ccccc2)cc1	-10%	-3%	1%	-26%	-1%
CC1=C(CC[C@H](C)CO)O[C@@H]2C[C@@H]3[C@H]4CC[C@H]5C[C@@H](O)CC[C@]5(C)[C@@H]4CC(=O)[C@@]3(C)[C@@H]12	-1%[9.22 µM]	nt	nt	nt	nt
Cc1ccc(-c2nnc(CCC(=O)NCC3C4CC5CC(C4)CC3C5)o2)s1 (configuration not stated)	nt	?	?	19µM*	2.5µM*
CSc1nc2ccc(NC(=O)c3ccc(F)c(F)c3)cc2s1	16µM*	?	?	?	?
CC(C)(C)C1CCC(C(=O)Nc2nccs2)CC1 (configuration not stated)	nt	-1%	?	?	27%
CCOC(=O)c1sc(=NC(=O)c2cccs2)n(C)c1C	3.2µM*	?	1%	1.3µM*	?
O=C(/C=C\c1ccco1)Nc1nc(-c2ccccc2)cs1	?	3%	13%	12µM*	?
COc1ccc(/C=C/C(=O)Nc2ccc3c(c2)CCC3)cc1OC	-36%	0%	0%	19µM*	13%
COc1ccc(C2=Nn3c(nnc3-c3cc(C)[nH]n3)SC2)cc1	nt	21µM*	-8%	-1%	-2%
Clc1ccc(Nc2nc3cccnc3s2)cc1	13µM*	?	2.8µM*	?	2.5µM*
CC(=O)c1ccc(Nc2ncnc3c2oc2ccccc23)cc1	1.6µM*	2.1µM*	1.4µM*	?	?
Cc1ccc(-c2cc(C(=O)N/N=C/c3ccccc3O)n[nH]2)o1	nt	?	3%	?	-1%
COc1ccc(C(=O)Nn2c(SCC(=O)N3CCC(C)CC3)nc3ccccc3c2=O)cc1	-79%	?	0.4µM*	0.67µM*	nt
Cc1cc(Nc2ccccc2)nn1C(=O)c1ccc(Cl)cc1	-14%	?	-4%	9.5µM*	13%
Cc1ccc(C)c(OCc2cc(C(=O)N3CCNC(=O)C3)no2)c1	nt	0%	-6%	6%	11%
CCN1C(=O)/C(=C\c2cccc(OC(=O)c3ccco3)c2)SC1=S	nt	4%	-6%	5%	4%
O=C(NCCSc1ccccc1)c1ccc(CN2CCOCC2)cc1	nt	?	2µM*	12µM*	2µM*
COC(=O)CC1[C@@]2(C)C[C@]34OC5(C)OC6(C7CC(=O)OC(c8ccoc8)[C@]7(C)CCC6(O5)[C@]13C)C(OC(C)=O)[C@]4(OC(C)=O)C2OC(C)=O (some centres not stated)	-13%	nt	nt	nt	nt
O=C(Nc1ccc2c(c1)OCO2)N1CCN(S(=O)(=O)c2ccc(Cl)cc2)CC1	-9%	-11%	-2%	1%	-4%
CCN(CC)c1ccc(C(=O)OCC(=O)Nc2ccc3[nH]c(=O)[nH]c3c2)cc1	2%	3%	-1%	19µM*	-4%
O=C(Nc1ccc(OC(F)F)c(Cl)c1)c1cccc(OC(F)F)c1	-1%	-8%	12%	19µM*	20%
CC1=C(C(=O)Nc2cccnc2)C(c2ccccc2)n2nc(SCc3ccccc3Cl)nc2N1 (configuration not stated)	12%	nt	nt	-3%	nt
O=C(COC(=O)c1c(F)cccc1F)c1ccc[nH]1	nt	4%	4%	17µM*	13%
COCCN(CCOC)C(=O)c1ccc(CSc2nc3ccccc3s2)cc1	nt	12%	27%	17µM*	17%
SMILES	SMN2 splice up	ELG1 genotox	NPC1 prom act	FLuc modulator	Rab9 prom act
O=[N+]([O-])c1ccccc1/C=C/c1ccc2ccccc2n1	nt	?	3.5µM*	2.1µM*	4µM*
CC(=O)Oc1ccc(C(=O)Nc2ccc(C3(C#N)CCCC3)cc2)cc1	nt	5%	1.3µM*	?	2µM*
O=[N+]([O-])c1ccc(S(=O)(=O)Cc2ccccc2)c2nonc12	-6%[9.22 µM]	nt	nt	nt	nt
Cc1ccc(NC(=O)c2cnc3ccccc3n2)cc1C	nt	?	0.2µM*	2.4µM*	0.5µM*
C/C(=N/OC(=O)C1CC12CCC2)c1ccc(Br)cc1 (configuration not stated)	15%	-4%	-1%	6.7µM*	2%
CC(C)ON([C@@H](C(=O)NO)C(C)C)S(=O)(=O)c1ccc(-c2ccccc2)cc1	nt	nt	-15%[46.1 µM]	nt	-35%[46.1 µM]
O=[N+]([O-])c1cccc(OCc2cn3cccnc3n2)c1	-16%	15%	6%	1%	9%
CC(=O)N=c1sc2ccccc2n1C	-16%	14%	-3%	-1%	14%
COc1ccc2oc(-c3ccco3)cc(=O)c2c1	11µM*	?	2.5µM*	12µM*	0.79µM*
COc1ccc(-c2ncc(CN3CCC(CO)(Cc4cccc(OC)c4)CC3)cn2)cc1	nt	-9%	-7%	?	-2%
NC(=O)c1cnn(-c2ccc3ccccc3c2)c1N	18µM*	?	27%	?	4µM*
COc1ccc(C(=O)NCCn2cc(SCC(=O)NCCc3ccc(OC)c(OC)c3)c3ccccc32)cc1	-10%	nt	nt	?	nt
CCn1c(SCC(=O)Nc2ccccc2F)nnc1-c1cnccn1	nt	2%	-2%	-3%	-1%
Oc1ccc2ccccc2c1/C=N/c1nccs1	-10%	-4%	8%	-7%	-5%
Cc1cccc(-n2ncc3c(NCCOCCO)ncnc32)c1	nt	nt	nt	19µM*	nt
CN(C)c1ccc(C(=C2C=CC(=[N+](C)C)C=C2)c2c(O)c(S(=O)(=O)O)cc3cc(S(=O)(=O)O)ccc23)cc1	-43%[9.22 µM]	nt	nt	nt	nt
CCC(C)c1ccc2oc(-c3ccc(NC(=O)c4ncn[nH]4)cc3)nc2c1 (configuration not stated)	26%	?	15%	2.7µM*	6%
O=C(/C=C/c1ccc(F)cc1)NCCC1=CCCCC1	?	13%	?	15µM*	?
C/C(=N/Nc1nc(C)cc(-c2ccccc2)n1)c1ccco1	16%	-5%	?	15µM*	?
C1COC1	-4%	nt	nt	nt	nt
COc1ccccc1OCC(=O)N/N=C/c1cccc2cccnc12	nt	-1%	-3%	-18%	-5%
COC(=O)c1cccnc1-n1c(=O)c2cccnc2n(CC(=O)Nc2ccccc2F)c1=O	-4%	nt	nt	-2%	nt
COc1ccc(CNC(=O)c2cc3ccccn3n2)cc1OC	nt	nt	nt	-4%	nt
Cc1ccccc1OCc1nnc(SCC(=O)Nc2ccc3c(c2)OCO3)n1C	-10%	16%	-3%	1%	-5%
Cc1noc(-c2ccc(-c3noc(-c4ccc(Cl)cc4)n3)cc2)n1	nt	nt	nt	0%	nt
COCCN(CCOC)c1nc(C)nc2c1nc(-c1ccccc1)n2CCN1CCCC1	-6%	nt	nt	nt	nt
CCOc1ccc(C(=O)Nc2ccc(N3CCN(C)CC3)cc2)cc1	nt	9%	15%	12µM*	15%
CN(C)c1ccc(/C=N/NC(=O)c2cnc3ccccc3c2)cc1	nt	8%	12%	?	2%
COc1cccc(C(=O)Nc2cccc(-c3ccccc3)c2)c1	nt	1%	2%	21µM*	3%
Cc1ccc(/C=C(\C#N)C(=O)Nc2cccc(C)n2)cc1	nt	-3%	4%	2.4µM*	-2%
